Inhibition data for three compounds are collected here from ChEMBL document CHEMBL1961873, “Compounds: GSK PKIS; Assays: Nanosyn kinase panel” (2012).

The term inhibition denotes the drop in the measured response relative to a control, in per cent.

In experiment [1] the target is 5'-AMP-activated protein kinase catalytic subunit alpha-2 (Homo sapiens) (UniProt P54646). The note with it: at 1 µM.
Experiment [2] deals with T1, NUAK family SNF1-like kinase 1 (Homo sapiens) (UniProt O60285).
T1 sequence (whole entry): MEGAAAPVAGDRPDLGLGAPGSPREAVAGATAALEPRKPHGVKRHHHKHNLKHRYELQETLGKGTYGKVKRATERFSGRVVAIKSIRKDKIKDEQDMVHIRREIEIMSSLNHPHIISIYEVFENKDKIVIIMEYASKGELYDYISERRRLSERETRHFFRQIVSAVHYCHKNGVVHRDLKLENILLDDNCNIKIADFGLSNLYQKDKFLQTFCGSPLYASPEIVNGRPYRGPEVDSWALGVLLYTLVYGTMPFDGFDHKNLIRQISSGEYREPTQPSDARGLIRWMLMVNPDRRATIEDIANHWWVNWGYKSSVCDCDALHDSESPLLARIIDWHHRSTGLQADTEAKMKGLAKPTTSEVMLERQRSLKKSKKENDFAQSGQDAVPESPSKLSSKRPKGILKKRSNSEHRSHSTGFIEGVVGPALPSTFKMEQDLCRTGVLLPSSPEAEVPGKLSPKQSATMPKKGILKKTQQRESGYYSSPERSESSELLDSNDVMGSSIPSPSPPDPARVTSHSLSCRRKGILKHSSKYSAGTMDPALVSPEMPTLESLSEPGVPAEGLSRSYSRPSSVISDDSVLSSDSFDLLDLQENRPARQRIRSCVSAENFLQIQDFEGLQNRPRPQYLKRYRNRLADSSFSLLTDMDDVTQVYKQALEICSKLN
The note with it: at 0.1 µM.

The target in experiment [3] is T1, NUAK family SNF1-like kinase 1 (Homo sapiens). The note with it: at 1 µM.
Experiment [4] addresses T2, Serine/threonine-protein kinase BRSK1 (Homo sapiens) (UniProt Q8TDC3).
T2 sequence (whole entry): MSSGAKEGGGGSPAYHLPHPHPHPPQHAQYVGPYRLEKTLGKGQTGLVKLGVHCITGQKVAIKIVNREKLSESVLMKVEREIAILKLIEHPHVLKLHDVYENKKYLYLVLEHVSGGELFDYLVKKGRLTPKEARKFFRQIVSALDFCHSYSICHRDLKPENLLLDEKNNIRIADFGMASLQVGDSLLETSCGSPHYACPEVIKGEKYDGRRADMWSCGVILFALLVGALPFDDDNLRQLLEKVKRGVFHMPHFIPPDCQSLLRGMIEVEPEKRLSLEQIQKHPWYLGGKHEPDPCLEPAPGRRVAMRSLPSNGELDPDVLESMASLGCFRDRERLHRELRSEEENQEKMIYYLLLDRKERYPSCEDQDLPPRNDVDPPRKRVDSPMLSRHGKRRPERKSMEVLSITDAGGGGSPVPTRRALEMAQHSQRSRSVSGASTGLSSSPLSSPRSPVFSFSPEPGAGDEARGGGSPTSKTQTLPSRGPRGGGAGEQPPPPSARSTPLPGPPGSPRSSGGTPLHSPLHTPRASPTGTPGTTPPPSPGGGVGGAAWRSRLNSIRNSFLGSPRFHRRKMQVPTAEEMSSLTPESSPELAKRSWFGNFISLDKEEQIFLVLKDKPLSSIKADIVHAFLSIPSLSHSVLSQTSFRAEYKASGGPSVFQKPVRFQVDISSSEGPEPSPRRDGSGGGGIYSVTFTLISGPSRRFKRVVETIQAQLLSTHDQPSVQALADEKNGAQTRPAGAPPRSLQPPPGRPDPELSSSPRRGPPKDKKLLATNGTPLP
The note with it: at 0.1 µM.

The target in experiment [5] is T2, Serine/threonine-protein kinase BRSK1 (Homo sapiens). The note with it: at 1 µM.
Experiment [6] has as its target T3, Serine/threonine-protein kinase BRSK2 (Homo sapiens) (UniProt Q8IWQ3).
T3 sequence (whole entry): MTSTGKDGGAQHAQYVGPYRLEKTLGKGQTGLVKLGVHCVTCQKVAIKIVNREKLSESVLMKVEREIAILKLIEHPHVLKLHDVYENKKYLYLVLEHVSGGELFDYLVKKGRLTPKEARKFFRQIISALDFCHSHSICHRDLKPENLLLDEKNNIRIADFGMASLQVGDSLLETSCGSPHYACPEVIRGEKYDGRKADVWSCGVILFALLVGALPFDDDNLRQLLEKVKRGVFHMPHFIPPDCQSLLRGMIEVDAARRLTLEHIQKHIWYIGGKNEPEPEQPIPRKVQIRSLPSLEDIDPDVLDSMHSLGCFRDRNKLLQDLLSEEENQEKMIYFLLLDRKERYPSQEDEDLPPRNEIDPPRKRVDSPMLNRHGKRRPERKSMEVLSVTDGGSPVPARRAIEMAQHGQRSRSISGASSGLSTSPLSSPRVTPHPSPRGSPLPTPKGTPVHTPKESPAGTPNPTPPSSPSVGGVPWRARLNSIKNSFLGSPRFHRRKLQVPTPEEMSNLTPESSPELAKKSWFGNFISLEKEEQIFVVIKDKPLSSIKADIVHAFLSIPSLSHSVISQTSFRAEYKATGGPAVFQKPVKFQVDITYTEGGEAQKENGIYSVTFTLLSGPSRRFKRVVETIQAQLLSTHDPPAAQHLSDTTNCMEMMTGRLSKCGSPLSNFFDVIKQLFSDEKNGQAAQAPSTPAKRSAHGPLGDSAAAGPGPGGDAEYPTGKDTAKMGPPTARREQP
The note with it: at 0.1 µM.

The target of experiment [7] is T3, Serine/threonine-protein kinase BRSK2 (Homo sapiens). The note with it: at 1 µM.
In experiment [8] the target is Calcium/calmodulin-dependent protein kinase type 1D (Homo sapiens) (UniProt Q8IU85). The note with it: at 0.1 µM.
Chain of Calcium/calmodulin-dependent protein kinase type 1D (Homo sapiens) (Q8IU85 whole entry, looked up): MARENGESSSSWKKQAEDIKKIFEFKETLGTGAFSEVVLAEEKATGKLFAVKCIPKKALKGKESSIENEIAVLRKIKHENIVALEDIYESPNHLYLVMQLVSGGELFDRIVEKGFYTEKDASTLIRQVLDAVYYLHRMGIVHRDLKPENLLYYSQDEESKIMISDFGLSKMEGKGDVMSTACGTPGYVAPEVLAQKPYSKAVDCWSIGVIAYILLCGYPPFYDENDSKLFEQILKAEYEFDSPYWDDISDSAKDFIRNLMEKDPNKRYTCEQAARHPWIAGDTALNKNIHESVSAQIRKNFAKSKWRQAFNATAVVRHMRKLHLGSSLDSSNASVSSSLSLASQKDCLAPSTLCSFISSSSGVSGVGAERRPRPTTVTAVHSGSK
The target is the same in experiment [9]. The note with it: at 1 µM.
The target in experiment [10] is Calcium/calmodulin-dependent protein kinase type II subunit alpha (Homo sapiens) (UniProt Q9UQM7). The note with it: at 0.1 µM.
Chain of Calcium/calmodulin-dependent protein kinase type II subunit alpha (Homo sapiens) (Q9UQM7 whole entry): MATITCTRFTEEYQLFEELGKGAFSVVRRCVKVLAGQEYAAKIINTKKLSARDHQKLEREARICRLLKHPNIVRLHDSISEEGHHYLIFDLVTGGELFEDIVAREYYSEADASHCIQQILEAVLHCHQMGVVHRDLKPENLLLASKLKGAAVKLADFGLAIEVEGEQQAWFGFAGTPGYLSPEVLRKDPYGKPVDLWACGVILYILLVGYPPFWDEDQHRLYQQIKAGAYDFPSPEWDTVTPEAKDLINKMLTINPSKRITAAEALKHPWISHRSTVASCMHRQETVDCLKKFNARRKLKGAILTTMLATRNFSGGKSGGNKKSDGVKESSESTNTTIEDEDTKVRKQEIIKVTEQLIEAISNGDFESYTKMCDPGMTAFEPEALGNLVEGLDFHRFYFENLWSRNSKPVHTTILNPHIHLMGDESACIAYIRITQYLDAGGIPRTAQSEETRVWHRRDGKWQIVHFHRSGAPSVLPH
Experiment [11] shares this target. The note with it: at 1 µM.
The target of experiment [12] is Calcium/calmodulin-dependent protein kinase type II subunit delta (Homo sapiens) (UniProt Q13557). The note with it: at 0.1 µM.
Chain of Calcium/calmodulin-dependent protein kinase type II subunit delta (Homo sapiens) (Q13557 whole entry): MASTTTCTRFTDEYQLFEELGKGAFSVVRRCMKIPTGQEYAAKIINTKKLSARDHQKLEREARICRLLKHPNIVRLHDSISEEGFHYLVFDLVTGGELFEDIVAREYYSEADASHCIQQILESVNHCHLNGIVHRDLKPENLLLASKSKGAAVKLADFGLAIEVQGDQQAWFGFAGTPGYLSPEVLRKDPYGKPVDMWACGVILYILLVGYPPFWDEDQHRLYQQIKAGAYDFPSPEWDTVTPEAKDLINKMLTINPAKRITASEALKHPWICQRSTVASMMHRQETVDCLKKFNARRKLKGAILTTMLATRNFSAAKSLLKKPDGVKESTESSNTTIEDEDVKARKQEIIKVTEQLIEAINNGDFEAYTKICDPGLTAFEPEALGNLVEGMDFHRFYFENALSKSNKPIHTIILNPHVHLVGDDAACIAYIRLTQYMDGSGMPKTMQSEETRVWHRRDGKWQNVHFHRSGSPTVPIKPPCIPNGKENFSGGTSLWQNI
Experiment [13] has the same target. The note with it: at 1 µM.
In experiment [14] the target is T4, Calcium/calmodulin-dependent protein kinase type IV (Homo sapiens) (UniProt Q16566).
T4 sequence (whole entry): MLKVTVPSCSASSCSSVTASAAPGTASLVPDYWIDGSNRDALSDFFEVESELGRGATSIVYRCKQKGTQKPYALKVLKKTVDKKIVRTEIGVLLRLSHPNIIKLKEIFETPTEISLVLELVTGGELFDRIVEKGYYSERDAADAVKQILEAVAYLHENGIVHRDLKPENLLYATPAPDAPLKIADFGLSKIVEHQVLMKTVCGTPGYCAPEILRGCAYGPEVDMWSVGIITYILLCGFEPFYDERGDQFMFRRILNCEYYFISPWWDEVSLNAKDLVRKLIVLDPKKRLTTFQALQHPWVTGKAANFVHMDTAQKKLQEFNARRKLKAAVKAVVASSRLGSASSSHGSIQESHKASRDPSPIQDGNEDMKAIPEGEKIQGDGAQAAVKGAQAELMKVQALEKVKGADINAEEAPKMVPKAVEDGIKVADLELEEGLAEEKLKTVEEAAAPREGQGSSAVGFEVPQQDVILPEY
The note with it: at 0.1 µM.

Experiment [15] addresses T4, Calcium/calmodulin-dependent protein kinase type IV (Homo sapiens). The note with it: at 1 µM.
The target in experiment [16] is T5, Serine/threonine-protein kinase Chk1 (Homo sapiens) (UniProt O14757).
T5 sequence (whole entry): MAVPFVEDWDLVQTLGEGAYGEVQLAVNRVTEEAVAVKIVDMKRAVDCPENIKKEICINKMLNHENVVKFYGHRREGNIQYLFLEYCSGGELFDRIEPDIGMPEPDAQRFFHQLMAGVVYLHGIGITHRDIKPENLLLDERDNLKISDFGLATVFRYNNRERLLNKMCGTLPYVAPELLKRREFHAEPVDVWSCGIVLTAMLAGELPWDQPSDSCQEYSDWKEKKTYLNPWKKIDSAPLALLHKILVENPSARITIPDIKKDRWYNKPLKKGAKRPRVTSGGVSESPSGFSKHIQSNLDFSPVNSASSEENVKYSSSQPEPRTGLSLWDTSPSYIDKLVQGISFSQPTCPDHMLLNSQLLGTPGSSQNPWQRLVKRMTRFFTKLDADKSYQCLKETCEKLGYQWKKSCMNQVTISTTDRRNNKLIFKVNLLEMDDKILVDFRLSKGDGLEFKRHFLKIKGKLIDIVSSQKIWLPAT
The note with it: at 0.1 µM.

The target in experiment [17] is T5, Serine/threonine-protein kinase Chk1 (Homo sapiens). The note with it: at 1 µM.
The target of experiment [18] is Serine/threonine-protein kinase Chk2 (Homo sapiens) (UniProt O96017). The note with it: at 0.1 µM.
Chain of Serine/threonine-protein kinase Chk2 (Homo sapiens) (O96017 whole entry): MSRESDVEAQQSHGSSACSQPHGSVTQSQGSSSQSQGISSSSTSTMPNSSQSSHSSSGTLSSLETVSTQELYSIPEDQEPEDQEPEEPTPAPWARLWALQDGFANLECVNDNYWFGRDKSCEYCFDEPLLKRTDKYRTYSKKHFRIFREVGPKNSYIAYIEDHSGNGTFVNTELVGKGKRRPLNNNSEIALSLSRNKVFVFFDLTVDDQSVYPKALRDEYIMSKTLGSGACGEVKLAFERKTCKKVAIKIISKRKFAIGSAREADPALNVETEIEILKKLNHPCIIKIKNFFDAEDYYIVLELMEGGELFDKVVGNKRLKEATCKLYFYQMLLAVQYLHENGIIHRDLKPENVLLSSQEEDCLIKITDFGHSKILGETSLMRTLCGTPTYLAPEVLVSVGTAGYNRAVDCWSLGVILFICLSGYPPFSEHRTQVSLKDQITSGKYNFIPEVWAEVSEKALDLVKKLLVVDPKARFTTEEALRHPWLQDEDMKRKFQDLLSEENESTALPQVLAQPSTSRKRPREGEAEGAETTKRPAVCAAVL
Experiment [19] shares this target. The note with it: at 1 µM.
Experiment [20] deals with Death-associated protein kinase 1 (Homo sapiens) (UniProt P53355). The note with it: at 0.1 µM.
Chain of Death-associated protein kinase 1 (Homo sapiens) (P53355 whole entry, looked up): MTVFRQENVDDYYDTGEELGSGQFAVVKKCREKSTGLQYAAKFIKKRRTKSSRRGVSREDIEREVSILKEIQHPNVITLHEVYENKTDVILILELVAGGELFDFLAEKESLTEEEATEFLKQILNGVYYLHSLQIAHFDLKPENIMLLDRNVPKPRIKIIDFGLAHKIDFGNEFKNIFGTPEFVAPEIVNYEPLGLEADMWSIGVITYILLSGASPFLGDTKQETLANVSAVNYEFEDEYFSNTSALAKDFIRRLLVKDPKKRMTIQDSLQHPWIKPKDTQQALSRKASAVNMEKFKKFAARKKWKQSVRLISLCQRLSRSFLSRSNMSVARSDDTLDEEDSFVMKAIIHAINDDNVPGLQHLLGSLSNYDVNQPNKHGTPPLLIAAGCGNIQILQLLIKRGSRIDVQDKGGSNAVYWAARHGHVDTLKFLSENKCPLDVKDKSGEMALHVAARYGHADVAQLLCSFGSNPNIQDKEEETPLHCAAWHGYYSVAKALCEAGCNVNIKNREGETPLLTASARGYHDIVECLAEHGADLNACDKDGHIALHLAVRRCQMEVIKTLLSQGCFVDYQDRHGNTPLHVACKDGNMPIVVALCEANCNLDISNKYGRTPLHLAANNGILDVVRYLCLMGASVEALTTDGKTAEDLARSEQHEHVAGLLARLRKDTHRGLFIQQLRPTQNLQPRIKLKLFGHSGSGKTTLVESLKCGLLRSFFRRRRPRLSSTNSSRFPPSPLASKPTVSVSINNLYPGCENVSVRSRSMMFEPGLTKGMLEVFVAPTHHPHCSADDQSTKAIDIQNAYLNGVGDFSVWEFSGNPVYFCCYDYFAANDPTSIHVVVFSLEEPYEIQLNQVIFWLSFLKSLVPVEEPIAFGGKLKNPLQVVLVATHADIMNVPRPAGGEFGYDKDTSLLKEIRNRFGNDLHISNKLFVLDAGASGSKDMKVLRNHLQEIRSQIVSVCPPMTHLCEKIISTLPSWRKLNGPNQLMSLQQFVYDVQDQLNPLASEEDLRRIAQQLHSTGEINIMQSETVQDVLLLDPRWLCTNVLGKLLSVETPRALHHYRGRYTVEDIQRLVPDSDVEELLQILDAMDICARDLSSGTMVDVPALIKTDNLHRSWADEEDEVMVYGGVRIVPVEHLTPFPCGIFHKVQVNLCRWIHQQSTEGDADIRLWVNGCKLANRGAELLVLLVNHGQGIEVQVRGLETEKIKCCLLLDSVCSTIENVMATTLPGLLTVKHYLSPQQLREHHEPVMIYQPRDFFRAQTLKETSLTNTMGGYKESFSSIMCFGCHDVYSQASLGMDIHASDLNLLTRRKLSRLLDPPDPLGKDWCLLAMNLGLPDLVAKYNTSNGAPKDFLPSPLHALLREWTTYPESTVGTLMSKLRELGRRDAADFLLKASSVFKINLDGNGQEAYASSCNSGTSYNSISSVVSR

Chain of 5'-AMP-activated protein kinase catalytic subunit alpha-2 (Homo sapiens) (P54646 whole entry, looked up): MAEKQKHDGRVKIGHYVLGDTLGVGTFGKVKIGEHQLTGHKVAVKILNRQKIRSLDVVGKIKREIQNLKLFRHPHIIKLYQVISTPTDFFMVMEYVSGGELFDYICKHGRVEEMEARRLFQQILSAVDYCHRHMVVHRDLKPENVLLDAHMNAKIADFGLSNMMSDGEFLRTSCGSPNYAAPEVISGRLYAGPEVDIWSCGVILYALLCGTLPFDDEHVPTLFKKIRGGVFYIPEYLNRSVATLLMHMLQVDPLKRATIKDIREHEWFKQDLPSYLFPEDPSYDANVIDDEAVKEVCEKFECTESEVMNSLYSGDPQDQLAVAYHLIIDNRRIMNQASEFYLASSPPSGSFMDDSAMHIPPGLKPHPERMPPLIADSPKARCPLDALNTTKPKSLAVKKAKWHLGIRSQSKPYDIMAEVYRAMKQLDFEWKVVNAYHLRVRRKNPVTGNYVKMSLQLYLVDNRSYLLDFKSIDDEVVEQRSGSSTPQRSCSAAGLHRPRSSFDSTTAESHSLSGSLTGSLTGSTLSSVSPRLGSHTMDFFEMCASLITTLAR

In the case of `Nc1nc(-c2cccc(Cl)c2)c(-c2ccc3ncccc3n2)s1`, the inhibition in [1] was 3.28%; in [2] it was -2.86%; in [3], 5.81%; in experiment [4] it was 0.2%; in experiment [5], 1.68%; in experiment [6] it was 1.95%. Further, the inhibition in experiment [7] is 4.51%; in experiment [8] it was -0.44%; in experiment [9], 0.6%; in experiment [10], 3.5%; in experiment [11] it was 2.48%; in experiment [12] it was 2.83%. For the same compound, the inhibition in [13] was 3.46%; in experiment [14], -2.8%; in experiment [15] it was -4.36%; in experiment [16], 9.85%; in experiment [17] it was 12.6%; in [18], 10.1%. Moreover, the inhibition was found to be 12.7% in experiment [19] and 12% in experiment [20].

`c1cc(-c2cnn3nc(N4CCOCC4)ccc23)nc(NC2CC2)n1`: the inhibition was found to be 7.62% in [1]; 5.42% in experiment [2]; 25.6% in experiment [3]; 2.4% in experiment [4]; 6.62% in experiment [5]; 3.67% in experiment [6]. Also, the inhibition in experiment [7] turned out to be 7.84%; in experiment [8] it was 1.69%; in experiment [9], 2.68%; in [10], 4.7%; in experiment [11], 6.53%; in experiment [12], 3.77%. The inhibition in [13] was found to be 9.6%; in experiment [14], 1.3%; in [15], 2.07%; in experiment [16], 3.63%; in experiment [17], 1.64%; in experiment [18] it was 3.07%. Further, the inhibition in experiment [19] was 7.4%; in [20] it was 3.51%.

In the case of `COc1ccc2c(-c3ccnc(Nc4cccc(OC(F)(F)F)c4)n3)cnn2n1`, the inhibition is 5.72% in experiment [1]; 6.86% in [2]; 30.7% in experiment [3]; -1.42% in [4]; 3.33% in experiment [5]; 2.27% in [6]. Moreover, the inhibition was 3.88% in experiment [7]; 0.18% in [8]; 2.77% in [9]; 4.78% in experiment [10]; 3.59% in experiment [11]; 2.75% in [12]. The inhibition was 5.82% in [13]; -0.96% in experiment [14]; -0.82% in experiment [15]; 3.59% in experiment [16]; 5.26% in experiment [17]; 3.11% in [18]. Besides, the inhibition in experiment [19] was determined as 5.21%; in experiment [20], 5.2%.
